# Experimental data: ChEMBL document CHEMBL2218924, “A broad activity screen in support of a chemogenomic map for kinase signalling research and drug discovery” (Biochem J, 2013)
# Columns and labels:
# [1] = molecular target: T1, Tyrosine-protein kinase ZAP-70 (Homo sapiens) (UniProt P43403); settings: at 10 µM
# T1 sequence (whole entry): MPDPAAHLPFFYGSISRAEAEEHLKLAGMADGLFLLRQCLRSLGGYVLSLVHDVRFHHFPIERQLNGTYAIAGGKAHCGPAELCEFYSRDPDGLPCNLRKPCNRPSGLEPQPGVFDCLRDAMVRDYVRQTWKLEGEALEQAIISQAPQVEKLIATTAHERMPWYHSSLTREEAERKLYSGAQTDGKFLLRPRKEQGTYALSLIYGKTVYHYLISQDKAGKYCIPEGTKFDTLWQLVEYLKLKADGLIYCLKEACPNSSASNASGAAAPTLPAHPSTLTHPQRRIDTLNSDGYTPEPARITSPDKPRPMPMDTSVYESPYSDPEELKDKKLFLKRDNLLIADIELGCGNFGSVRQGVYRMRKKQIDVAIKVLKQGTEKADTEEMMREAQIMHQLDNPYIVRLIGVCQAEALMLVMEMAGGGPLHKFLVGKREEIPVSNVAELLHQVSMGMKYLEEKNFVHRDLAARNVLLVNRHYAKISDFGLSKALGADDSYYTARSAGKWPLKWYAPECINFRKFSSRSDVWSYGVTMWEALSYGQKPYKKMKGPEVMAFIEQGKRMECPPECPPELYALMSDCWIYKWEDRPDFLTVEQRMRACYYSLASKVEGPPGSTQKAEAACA
# [2] = molecular target: RAF proto-oncogene serine/threonine-protein kinase (Homo sapiens) (UniProt P04049); settings: at 10 µM
# RAF proto-oncogene serine/threonine-protein kinase (Homo sapiens), sequence (P04049 whole entry): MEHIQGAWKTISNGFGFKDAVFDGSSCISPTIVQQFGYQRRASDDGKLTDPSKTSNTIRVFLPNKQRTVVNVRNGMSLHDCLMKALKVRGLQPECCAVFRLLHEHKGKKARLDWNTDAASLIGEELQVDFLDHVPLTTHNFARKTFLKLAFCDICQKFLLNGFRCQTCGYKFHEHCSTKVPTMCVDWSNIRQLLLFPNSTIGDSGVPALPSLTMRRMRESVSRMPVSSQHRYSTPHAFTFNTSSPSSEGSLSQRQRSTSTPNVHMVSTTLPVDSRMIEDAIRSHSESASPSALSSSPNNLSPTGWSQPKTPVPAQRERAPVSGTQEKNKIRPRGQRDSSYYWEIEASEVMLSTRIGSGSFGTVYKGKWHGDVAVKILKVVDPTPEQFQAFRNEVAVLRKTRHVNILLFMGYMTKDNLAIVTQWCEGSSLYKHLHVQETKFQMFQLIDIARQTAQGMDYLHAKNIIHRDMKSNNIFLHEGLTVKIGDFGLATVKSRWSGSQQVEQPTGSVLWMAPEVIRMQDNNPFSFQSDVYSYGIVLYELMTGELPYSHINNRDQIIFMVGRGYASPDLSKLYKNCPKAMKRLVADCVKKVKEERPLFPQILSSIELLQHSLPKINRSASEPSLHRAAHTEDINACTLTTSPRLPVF
smiles,measurement,setting,value
Cn1c2ccccc2c2c3c(c4c5ccccc5n(CCC#N)c4c21)CNC3=O,residual activity,[1],111%
O=C(CCCc1ccc(-c2ccccc2F)cc1)Nc1ccc(O)cc1,residual activity,[1],109%
N#Cc1cnc2cnc(NCc3cccnc3)cc2c1Nc1ccc(F)c(Cl)c1,residual activity,[1],38%
Oc1c2ccccc2c2c3c(cccc13)N=N2,residual activity,[1],98%
Cc1nc2cc3nc(-c4cccs4)cnc3cc2n1C,residual activity,[1],115%
Ic1cccc(CSc2nnc(-c3ccncc3)o2)c1,residual activity,[1],102%
O=C(Nc1cccc(Nc2nccc(Nc3cccc(C(F)(F)F)c3)n2)c1)C1CC1,residual activity,[1],116%
O=c1cc(N2CCOCC2)oc2c1ccc1ccccc12,residual activity,[1],93%
O=C1NC(=O)c2c1c1c3ccccc3[nH]c1n1cncc21,residual activity,[1],102%
COc1ccc(CNc2nc(N(CCO)CCO)nc3c2ncn3C(C)C)cc1,residual activity,[1],88%
COc1ccc(S(=O)(=O)N(CCO)c2ccccc2CN(C)C/C=C/c2ccc(Cl)cc2)cc1,residual activity,[1],97%
COc1cc2ncnc(Nc3ccc(O)c(Br)c3)c2cc1OC,residual activity,[1],105%
COc1cc2ncnc(Nc3ccc(Oc4ccccc4)cc3)c2cc1OC,residual activity,[1],114%
Oc1ccc(-c2nc(-c3ccc(F)cc3)c(-c3ccncc3)[nH]2)cc1,residual activity,[2],1%
